The nature of test [1]: AP1 Signaling Pathway (AID 357; active means well fitted curve in either direction with a large enough effect, not every such curve was filed as active;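 further: ME-180 reporter cells stimulated with EGF at its EC50 level; on the % scale 0 is the no-effect control and ±100 the full control effect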). Put shortly: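 A ratiometric CCF4 readout (405 nm excitation; 460 and 530 nm emission) quantified AP-1-driven beta-lactamase in ME-180 cells after 5 h with compound and EC50 EGF; AC50 values were derived for activators and inhibitors.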
Test [2] is described as follows: NFAT Signaling Pathway (AID 444; active means well fitted curve in either direction with a large enough effect, not every such curve was filed as active;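 further: carbachol stimulus at about its EC50 of 1 µM final; on the % scale 0 is the no-effect control and ±100 the full control effect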). The conditions noted are these: Jurkat NFAT-bla M1, carbachol, beta-lactamase ratio, 5 h; at 17.2 µM (top of the series) unless noted. The method in brief: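 Jurkat cells carrying an NFAT-driven β-lactamase reporter and co-transfected muscarinic M1 receptor were treated with compound plus carbachol (1 uM final, an EC50 level) for 5 h at 37 °C. CCF4 loading followed for 1 h at RT; 460/530 nm ratio gave %activity.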

Test [3] is described as follows: Stat Signaling Pathway (AID 446; active means well fitted curve in either direction with a large enough effect, not every such curve was filed as active;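 further: ME-180 cervical cancer cells given 40 pM IL-6 alongside compound; SIE-controlled beta-lactamase reporter measured as 460/530 nm FRET emission ratio; on the % scale 0 is the no-effect control and ±100 the full control effect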). Put shortly: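 Overnight-plated ME-180 cells bearing a STAT Inducible Element beta-lactamase reporter; 5 h co-exposure to compound and 40 pM IL-6; values normalized to 300 pM IL-6 and 125 nM JAK inhibitor controls.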
Test [4] has as its target Glucocorticoid receptor (Homo sapiens) (UniProt P04150). Put plainly: GR-GFP Redistribution (AID 450;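 active means compounds whose dose series gives a full or clear partial fitted curve of increased nuclear translocation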; further: potency means the concentration at half of the fitted maximal effect). The conditions noted are these: U2OS GR-GFP nuclear translocation, laser cytometry, 2 h.
The target is the same in test [5]. Kind of test: GR-EFC Redistribution (AID 451; calls by dose curve; further: potency means the concentration at half of the fitted maximal effect). The conditions noted are these: CHO-K1 GR-EFC translocation, beta-gal luminescence, 2 h. Put shortly:
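CHO-K1 cells stably expressing nuclear-localized β-gal enzyme acceptor and GR fused C-terminally to the enzyme donor fragment; ligand-driven nuclear translocation restores β-gal by complementation. Compounds titrated up to 46 uM final, 2 h at 37 °C; luminescence read.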

For test [6], the target named is Mitogen-activated protein kinase 10 (Mus musculus) (UniProt Q61831). Put plainly: JNK3 AlphaScreen Assay (AID 530; active means well fitted curve in either direction with a large enough effect, not every such curve was filed as active;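 further: kinase came from lysate of stimulated human HepG2 cells; signal reports phosphorylation of biotinylated GST-cJun 1-79 at Ser73 with 10 µM ATP; on the % scale 0 is the no-effect control and ±100 the full control effect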). Put shortly:
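Phosphorylation of biotinylated GST-cJun(1-79) at Ser73 is measured by AlphaScreen proximity luminescence. Enzyme is JNK3 in HepG2 lysates activated with interleukin-1beta and tumor necrosis factor alpha; ATP is 10 uM final.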

Test [7] addresses 3',5'-cyclic-AMP phosphodiesterase 4B (Homo sapiens) (UniProt Q07343). Put plainly: qHTS Assay for Inhibitors of PDE-IV (AID 607; active means well fitted activation curve with a large enough effect in the main read-out, with a control signal flat, not every such curve was filed as active; further: % of control where 0% means no effect). The method in brief:
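Live HEK293 cells with a modified cyclic nucleotide-gated (CNG) channel report intracellular cAMP via membrane-potential dye fluorescence (ex 535/em 590 nm). Endogenous PDE-IV was targeted. Compounds were tested at up to 22.9 uM final; RO 20-1724 100 uM served as control.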

Test [8] in a line: qHTS Assay for Lipid Storage Modulators (AID 1519; calls by dose curve). The conditions noted are these: Drosophila S3 cells, BODIPY lipid droplet/cell ratio, laser cytometry, cells loaded with oleic acid; for activity change, negative = inhibition: at 25.7 µM (top of the series). The method in brief: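 Cells seeded at 5,000 per well were treated with compounds over a concentration series and loaded with oleic acid (400 uM, as added). Lipid droplet fluorescence (488 nm excitation, 500-530 nm channel) was read by laser-scanning cytometry and normalized to 20 uM Triacsin C.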
In general terms: In qHTS, concentration-response curves come from the screen itself.

Test [9] addresses Ubiquitin carboxyl-terminal hydrolase 1 (Homo sapiens) (UniProt O94782). Put plainly: Inhibitors of USP1/UAF1: Pilot qHTS (AID 504865).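 Further: rhodamine fluorescence freed from ubiquitin-rhodamine substrate followed over time; top concentration of the series differs between compounds; on the % scale 0 is the no-effect control and ±100 the full control effect; nearly all actives have a fitted effect of over 35% in size.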 The method in brief: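 Kinetic fluorescence assay: 1nM USP1/UAF1, 15 min compound preincubation, then 150nM Ub-Rho; 480/540 nm.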
Test [10] concerns the target Luciferin 4-monooxygenase (Photinus pyralis) (UniProt P08659). Kind of test: Biochemical firefly luciferase enzyme assay for NPC (AID 624030).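 Further: purified P. pyralis luciferase at 10 nM with luciferin and ATP substrate; 0% = DMSO and -100% = full luciferase inhibition by PTC124 control; nearly all actives have a fitted effect of over 70% in size.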 Put shortly: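 Counter-screen for direct inhibition of the luciferase enzyme by approved-drug library compounds, run at 10 nM enzyme in 50 mM Tris acetate (final). Luminescence was read within 5 min of enzyme-buffer addition and normalized to PTC124 versus DMSO (0%).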

Test [11] can be described thus: qHTS profiling for inhibitors of Plasmodium falciparum proliferation (AID 504749).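 Further: 0% = DMSO vehicle and full inhibition = artemisinin control; nearly all actives have a fitted effect of over 60% in size.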 The following applies: P. falciparum in erythrocytes, SYBR Green DNA, 72 h, at 12.8 µM (top of the series). Put shortly:
(§1)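 Quantitative HTS: compounds pinned into medium, infected erythrocytes added (0.3% parasitemia, 2.5% hematocrit), 72 h culture at 37 C under 5% CO2. Saponin/Triton lysis with SYBR Green I, overnight RT, then fluorescence read.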

The next test relates to C2A. The test is described as above. The conditions noted are these: P. falciparum in erythrocytes, SYBR Green DNA, 72 h; series mostly up to 12.8 µM. The method in brief: as §1
A further test has as its system CP217. Described as above. The conditions noted are these: P. falciparum in erythrocytes, SYBR Green DNA, 72 h; series mostly up to 12.8 µM. Put shortly:
as §1

In the next test the test system is CP238. The test is described as above. The conditions noted are these: P. falciparum in erythrocytes, SYBR Green DNA, 72 h; series mostly up to 12.8 µM. The method in brief: as §1
The next test has as its system CP250. The description is as above. The following applies: P. falciparum in erythrocytes, SYBR Green DNA, 72 h; series mostly up to 12.8 µM. The method in brief: as §1
The next test has as its system CP252. The test is described as above. The conditions noted are these: P. falciparum in erythrocytes, SYBR Green DNA, 72 h; series mostly up to 12.8 µM. The method in brief:
as §1

A further test deals with FAB9. The test is described as above. The conditions noted are these: P. falciparum in erythrocytes, SYBR Green DNA, 72 h; series mostly up to 12.8 µM. The method in brief: as §1
The subject of the next test is HB3. The description is as above. The conditions noted are these: P. falciparum in erythrocytes, SYBR Green DNA, 72 h; series mostly up to 12.8 µM. Put shortly:
as §1

The subject of another test is SC27B. The description is as above. The following applies: P. falciparum in erythrocytes, SYBR Green DNA, 72 h; series mostly up to 12.8 µM. Put shortly:
as §1

In test [12] the target is ATP-dependent 6-phosphofructokinase (Trypanosoma brucei brucei) (UniProt O15648). Kind of test: qHTS Assay to Find Inhibitors of T. brucei phosphofructokinase: hit validation (AID 492961). The method in brief: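 Reaction: 0.1 M triethanolamine pH 8.0, 5 mM MgCl2, F6P 0.5 mM, ATP 0.1 mM, PFK 1.25 nM, 45 min RT. Read-out: ADP-Glo luminescence. Analysis: concentration-response fits, classed by r2 and efficacy.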
Chain of ATP-dependent 6-phosphofructokinase (Trypanosoma brucei brucei) (O15648 whole entry, looked up): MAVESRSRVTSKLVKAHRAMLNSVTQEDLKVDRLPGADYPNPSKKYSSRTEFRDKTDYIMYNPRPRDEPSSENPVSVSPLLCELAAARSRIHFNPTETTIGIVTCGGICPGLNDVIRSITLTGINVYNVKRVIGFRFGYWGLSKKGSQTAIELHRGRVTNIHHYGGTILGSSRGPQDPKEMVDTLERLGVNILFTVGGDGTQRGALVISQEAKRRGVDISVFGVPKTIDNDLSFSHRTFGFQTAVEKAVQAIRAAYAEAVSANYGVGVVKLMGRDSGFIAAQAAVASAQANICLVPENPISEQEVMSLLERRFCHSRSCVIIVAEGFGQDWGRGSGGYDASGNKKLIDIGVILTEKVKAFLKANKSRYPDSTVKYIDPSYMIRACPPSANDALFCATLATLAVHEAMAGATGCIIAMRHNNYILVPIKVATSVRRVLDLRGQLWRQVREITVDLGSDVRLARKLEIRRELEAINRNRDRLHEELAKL

Setting [13] is: measured here: cell count channel max response.
[14] abbreviates: measured here: lipid channel max response.

Inconclusive results are not listed. The source made the active and inactive calls. Unless noted, the call rests on the fitted dose curve; in most records, active means well fitted curve in the direction sought with a large enough effect; inconclusive means small, poorly fitted or top-dose-only effect, or another doubt; inactive means no such curve, though single readings can be large; an effect the other way counts as inactive or inconclusive.

Chain of Glucocorticoid receptor (Homo sapiens) (P04150 whole entry, looked up): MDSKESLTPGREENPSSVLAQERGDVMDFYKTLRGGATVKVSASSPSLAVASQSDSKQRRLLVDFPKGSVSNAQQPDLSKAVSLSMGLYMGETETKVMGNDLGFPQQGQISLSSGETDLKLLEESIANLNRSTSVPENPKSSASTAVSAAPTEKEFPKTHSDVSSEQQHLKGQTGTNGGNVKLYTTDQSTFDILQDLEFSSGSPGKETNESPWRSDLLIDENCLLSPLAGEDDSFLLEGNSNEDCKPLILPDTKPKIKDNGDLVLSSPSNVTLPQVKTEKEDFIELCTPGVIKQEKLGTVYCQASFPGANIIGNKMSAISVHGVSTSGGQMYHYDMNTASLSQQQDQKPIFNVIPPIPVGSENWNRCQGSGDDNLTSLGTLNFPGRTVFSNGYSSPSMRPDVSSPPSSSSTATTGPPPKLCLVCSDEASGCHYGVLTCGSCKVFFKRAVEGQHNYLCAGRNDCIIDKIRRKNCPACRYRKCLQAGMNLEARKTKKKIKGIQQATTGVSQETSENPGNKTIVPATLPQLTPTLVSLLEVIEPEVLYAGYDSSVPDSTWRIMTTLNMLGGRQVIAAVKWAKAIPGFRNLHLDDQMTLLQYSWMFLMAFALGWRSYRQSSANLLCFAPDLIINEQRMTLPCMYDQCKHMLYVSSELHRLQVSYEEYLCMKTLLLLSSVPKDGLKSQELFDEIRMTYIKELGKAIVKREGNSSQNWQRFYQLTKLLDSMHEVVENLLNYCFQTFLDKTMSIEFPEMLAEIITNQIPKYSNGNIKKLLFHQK
Chain of Ubiquitin carboxyl-terminal hydrolase 1 (Homo sapiens) (O94782 whole entry, looked up): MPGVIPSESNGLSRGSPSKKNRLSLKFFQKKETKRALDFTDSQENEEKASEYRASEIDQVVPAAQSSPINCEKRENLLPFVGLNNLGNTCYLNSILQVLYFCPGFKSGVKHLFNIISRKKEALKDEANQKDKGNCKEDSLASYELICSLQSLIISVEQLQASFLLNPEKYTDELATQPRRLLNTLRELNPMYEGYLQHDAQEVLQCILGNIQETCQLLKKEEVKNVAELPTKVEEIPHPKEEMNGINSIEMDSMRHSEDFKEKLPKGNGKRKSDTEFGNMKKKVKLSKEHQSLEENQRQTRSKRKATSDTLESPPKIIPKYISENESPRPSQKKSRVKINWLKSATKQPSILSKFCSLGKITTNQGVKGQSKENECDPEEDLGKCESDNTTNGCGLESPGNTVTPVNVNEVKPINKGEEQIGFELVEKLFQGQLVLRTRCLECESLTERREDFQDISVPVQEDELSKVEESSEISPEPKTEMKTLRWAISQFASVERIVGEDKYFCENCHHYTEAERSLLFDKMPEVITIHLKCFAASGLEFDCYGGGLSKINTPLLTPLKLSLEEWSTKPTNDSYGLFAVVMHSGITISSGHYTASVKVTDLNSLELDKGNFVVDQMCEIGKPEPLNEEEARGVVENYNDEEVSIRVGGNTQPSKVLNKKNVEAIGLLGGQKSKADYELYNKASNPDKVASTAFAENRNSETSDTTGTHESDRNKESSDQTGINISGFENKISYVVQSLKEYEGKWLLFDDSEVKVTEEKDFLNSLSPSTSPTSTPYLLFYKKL
Chain of 3',5'-cyclic-AMP phosphodiesterase 4B (Homo sapiens) (Q07343 whole entry, looked up): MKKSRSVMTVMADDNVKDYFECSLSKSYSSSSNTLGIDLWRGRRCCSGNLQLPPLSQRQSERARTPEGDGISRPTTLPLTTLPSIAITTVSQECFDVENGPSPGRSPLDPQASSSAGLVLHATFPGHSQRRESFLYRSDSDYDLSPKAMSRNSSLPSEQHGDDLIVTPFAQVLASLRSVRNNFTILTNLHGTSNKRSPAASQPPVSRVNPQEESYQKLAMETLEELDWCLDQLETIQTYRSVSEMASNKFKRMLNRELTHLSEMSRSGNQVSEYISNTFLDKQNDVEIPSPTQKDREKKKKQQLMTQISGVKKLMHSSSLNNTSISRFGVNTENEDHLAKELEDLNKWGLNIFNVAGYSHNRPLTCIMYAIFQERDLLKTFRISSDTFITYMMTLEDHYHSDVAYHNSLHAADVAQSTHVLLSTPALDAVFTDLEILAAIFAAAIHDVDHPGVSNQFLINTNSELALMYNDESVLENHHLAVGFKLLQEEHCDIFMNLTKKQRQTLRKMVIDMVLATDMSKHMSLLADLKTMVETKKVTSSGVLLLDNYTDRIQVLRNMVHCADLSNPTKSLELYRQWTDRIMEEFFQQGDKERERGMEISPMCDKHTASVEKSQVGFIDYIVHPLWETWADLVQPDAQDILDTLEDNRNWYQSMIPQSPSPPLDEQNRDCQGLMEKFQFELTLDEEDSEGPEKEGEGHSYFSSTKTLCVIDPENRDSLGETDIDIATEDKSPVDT
Chain of Luciferin 4-monooxygenase (Photinus pyralis) (P08659 whole entry, looked up): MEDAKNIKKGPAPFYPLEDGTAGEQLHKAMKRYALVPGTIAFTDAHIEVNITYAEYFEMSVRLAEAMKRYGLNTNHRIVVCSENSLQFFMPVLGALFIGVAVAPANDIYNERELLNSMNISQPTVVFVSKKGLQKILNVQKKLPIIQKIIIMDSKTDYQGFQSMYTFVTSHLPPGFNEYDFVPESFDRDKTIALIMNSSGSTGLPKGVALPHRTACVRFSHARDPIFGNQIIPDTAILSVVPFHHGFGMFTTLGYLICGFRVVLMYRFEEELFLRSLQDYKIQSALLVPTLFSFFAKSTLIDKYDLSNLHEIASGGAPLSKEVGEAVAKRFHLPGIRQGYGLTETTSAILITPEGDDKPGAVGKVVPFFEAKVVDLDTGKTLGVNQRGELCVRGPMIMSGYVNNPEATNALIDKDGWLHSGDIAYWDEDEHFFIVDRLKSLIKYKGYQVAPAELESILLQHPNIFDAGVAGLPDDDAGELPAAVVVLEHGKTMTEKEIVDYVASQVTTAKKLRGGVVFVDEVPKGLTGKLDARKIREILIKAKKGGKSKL

Consider `NC[C@@H]1O[C@H](O[C@@H]2[C@H](O[C@@H]3O[C@H](CO)[C@@H](O)[C@@H]3O)[C@@H](O)[C@@H](N)C[C@H]2N)[C@@H](N)[C@H](O)[C@@H]1O`, for which the call in test [1], in [3] and in test [7] was inactive. Further, the activity change, negative = inhibition in [2] was -8.79% (inactive); in [8] it was -2.12% (inactive). For the same compound, the Potency in test [4] and in test [5] was > 20.6 µM (inactive) each time. Moreover, the Potency result (in [6]; in test [9]; in test [10]; with C2A; with CP217; in the test with CP238) was “inactive” in each case. In addition, the Potency entry in the test on CP250, in the test with CP252, with FAB9, in the test on HB3 and in the test on SC27B was “inactive” throughout. Further, the max response is -8.12% in test [8] (setting [13]) and -11.1% in test [8] (setting [14]). In addition, the activity, negative = inhibition is -3.69% (inactive) in test [11] (parasite line A) and 2.48% (inactive) in [11] (parasite line B).

On to `C=C1C[C@@]23C[C@]1(O)CC[C@@H]2[C@]12C=C[C@@H](O)[C@](C)(C(=O)O1)[C@H]2[C@H]3C(=O)O`, for which the call in test [1], in test [3] and in test [7] was inactive. The activity change, negative = inhibition in [2] was -11.2% (inactive); in test [8], 1.67% (inactive). Moreover, the Potency in [4] and in [5] was > 20.6 µM (inactive) throughout. Also, the Potency entry in test [6] and in [9] was “inactive” each time. For the same compound, the figures for the max response in test [8] (setting [13]) and in test [8] (setting [14]) were 0.159% and 3.63%, respectively.

As for `CC(=O)N(C[C@@H](C)C(=O)O)c1c(I)cc(I)c(N)c1I`, the activity change, negative = inhibition in test [2] was -3.37% (inactive); in test [8] it was 0.163% (inactive). Also, the result in [3], in test [7] and in test [12] was inactive. The Potency in test [4] and in test [5] was > 20.6 µM (inactive) throughout. For the same compound, the Potency result (in test [6]; in [9]; in [10]; with C2A; in the test with CP217; in the test with CP238) was “inactive” each time. Further, the Potency result in the test on CP250, in the test with CP252, with FAB9, in the test with HB3 and in the test with SC27B was “inactive” in each case. Besides, the figures for the max response in test [8] (setting [13]) and in [8] (setting [14]) were 2.03% and 3.33%, respectively. Further, the activity, negative = inhibition is 4.38% (inactive) in test [11] (parasite line A) and 4.5% (inactive) in test [11] (parasite line B).

In the case of `CC(C)n1c(/C=C\[C@@H](O)C[C@@H](O)CC(=O)O)c(-c2ccc(F)cc2)c2ccccc21`, the outcome in test [1] and in test [7] was inactive. The activity change, negative = inhibition was 6.57% (inactive) in test [2] and -2.74% (inactive) in test [8]. The Potency in test [4] and in [5] was > 20.6 µM (inactive) in each case. Further, the Potency result in test [6] is “inactive”. Also, the max response is -6.17% in test [8] (setting [13]) and -6.63% in test [8] (setting [14]).

With `CCOC(=O)O[C@@H](C)OC(=O)[C@@H]1N2C(=O)[C@@H](NC(=O)[C@@H](N)c3ccccc3)[C@H]2SC1(C)C`, the outcome in test [1] and in test [7] was inactive. The activity change, negative = inhibition was -4.72% (inactive) in [2] and -1.29% (inactive) in test [8]. Also, the Potency result (in test [6]; in test [9]; in test [10]; in the test with C2A; in the test with CP217; with CP238) was “inactive” throughout. The Potency entry in the test on CP250, with CP252, in the test with FAB9, in the test with HB3 and in the test with SC27B was “inactive” in each case. Further, the max response in [8] (setting [13]) turned out to be 3.59%; in test [8] (setting [14]), 0.724%. Besides, the activity, negative = inhibition in [11] (parasite line A) is 6.23% (inactive); in test [11] (parasite line B) it was 6.1% (inactive).

Source of the values: PubChem BioAssay (NCATS).
